Consider seven compounds from PubChem BioAssay (Tox21).

Test [1] is described as follows: qHTS assay to identify small molecule antagonists of the estrogen related receptor (ERR) signaling pathway from Tox21 library - cell viability counter screen (AID 1224834). Further: nearly all actives have a fitted effect of over 30% in size. The gist of the method: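 ERR reporter cells, 2,000 per well, rested 6 h, then exposed to compound in DMSO for 17.5 hours at 37 C. Viability read as fluorescence after 30 min with CellTiter-Fluor.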

Test [2] concerns the target Luciferin 4-monooxygenase (Photinus pyralis) (UniProt P08659). The experiment in a line: qHTS assay to identify small molecule inhibitors of firefly luciferase (AID 1224835). Further: nearly all actives have a fitted effect of over 25% in size. The gist of the method: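 Biochemical qHTS: compounds run as interplate titrations against purified firefly enzyme, with D-luciferin and ATP each at its KM concentration. Light output recorded by CCD imaging.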

Test [3] can be described thus: qHTS assay to identify small molecule agonists of the constitutive androstane receptor (CAR) signaling pathway - cell viability counter screen (AID 1224836). Further: nearly all actives have a fitted effect of over 45% in size. The gist of the method:
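Using CellTiter-Fluor, viability of HepG2 cells harbouring hCAR and CYP2B6-2.2kb was measured following 23 h incubation with a 15-concentration compound series plus PK11195 (0.75 uM final).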
In general terms: In qHTS, concentration-response curves come from the screen itself.

The nature of test [4]: qHTS assay to identify small molecule antagonists of the constitutive androstane receptor (CAR) signaling pathway - cell viability counter screen (AID 1224837). Further: nearly all actives have a fitted effect of over 45% in size. The gist of the method: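 HepG2 cells stably carrying hCAR and CYP2B6-2.2kb reporter, stimulated with 50 nM CITCO and compounds at 15 concentrations for 23 h at 37 C. Viability measured by CellTiter-Fluor fluorescence.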

The target in test [5] is Nuclear receptor subfamily 1 group I member 3 (Homo sapiens) (UniProt Q14994). The experiment in a line: qHTS assay to identify small molecule antagonists of the constitutive androstane receptor (CAR) signaling pathway (AID 1224838). Further: nearly all actives have a fitted effect of over 40% in size. Further: potency means the concentration at half of the fitted maximal effect. The procedure, abridged: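 HepG2 cells stably carrying hCAR and a CYP2B6-2.2kb luciferase reporter, seeded 4 hrs before compound (15 concentrations). Stimulated with 50 nM CITCO for 24 hr at 37 C. ONE-Glo luminescence read after 30 min at room temperature.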
Sequence of Nuclear receptor subfamily 1 group I member 3 (Homo sapiens) (Q14994 whole entry, looked up): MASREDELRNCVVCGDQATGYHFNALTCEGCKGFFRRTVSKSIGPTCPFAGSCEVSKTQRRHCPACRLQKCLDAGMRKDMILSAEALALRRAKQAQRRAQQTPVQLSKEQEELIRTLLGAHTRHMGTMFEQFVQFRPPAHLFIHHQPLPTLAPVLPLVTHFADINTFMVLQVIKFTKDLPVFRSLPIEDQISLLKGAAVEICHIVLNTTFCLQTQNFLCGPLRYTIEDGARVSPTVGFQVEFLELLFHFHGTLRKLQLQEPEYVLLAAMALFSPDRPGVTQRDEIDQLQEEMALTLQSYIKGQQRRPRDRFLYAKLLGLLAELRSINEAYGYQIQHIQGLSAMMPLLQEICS

The target is the same in test [6]. The experiment in a line: qHTS assay to identify small molecule agonists of the constitutive androstane receptor (CAR) signaling pathway (AID 1224839). Further: nearly all actives have a fitted effect of over 15% in size. The gist of the method: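 Double-stable HepG2 cells (hCAR, CYP2B6-2.2kb) seeded 4 h before compound addition. Exposure 24 h with 0.75 uM PK11195 final. Luciferase detected by ONE-Glo.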
Test [7] is described as follows: qHTS assay to identify small molecule antagonists of the estrogen related receptor signaling pathway with the pleiotropic PPARgamma coactivator (PGC) from Tox21 10K library - cell viability counter screen (AID 1224840; active means well fitted cell-killing curve with a large enough effect in the repeat runs, not every such curve was filed as active; further: nearly all actives have a fitted effect of over 40% in size). The gist of the method:
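PGC/ERR cells (2,000/well) plated 6 h, then compound-treated for 17.5 h at 37 C. Viability measured by CellTiter-Fluor fluorescence after 30 min at 37 C, multiplexed with the pathway assay.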

Test [8] deals with Thyrotropin receptor (Homo sapiens) (UniProt P16473). The experiment in a line: qHTS assay to identify small molecule agonists of the thyroid stimulating hormone receptor (TSHR) signaling pathway (AID 1224843; calls by dose curve; further: nearly all actives have a fitted effect of over 45% in size). The gist of the method:
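Steps: seed 800 TSHR-HEK293 cells per well; add test compound and hold 30 min at ambient temperature; dispense cAMP-d2 then anti-cAMP cryptate; incubate 1 h at ambient; measure fluorescence intensity.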

Test [9] in a line: qHTS assay to identify small molecule agonists of the hypoxia (HIF-1) signaling pathway - cell viability counter screen (AID 1224844; calls by dose curve; further: nearly all actives have a fitted effect of over 50% in size). The procedure, abridged:
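HRE-bla ME-180 cells, 2,000/well in 0.5% dialyzed FBS medium, treated 17 h at 37C with compounds. Viability read in the same wells as the bla reporter, by CellTiter-Glo luminescence after 30 min at room temperature.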

Test [10] is described as follows: qHTS assay to identify small molecule agonists of H2AX (AID 1224845; active means well fitted activation curve with a large enough effect in the signal ratio in the repeat runs, not every such curve was filed as active; the % refers to the signal ratio). The gist of the method: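 Wild-type CHO-K1 cells, plated overnight, exposed 3hr at 37C to 15 concentrations (0.76% DMSO final). Lysed, then HTRF anti-pH2AX (S139) cryptate and anti-H2AX-d2 antibodies, 24 hr room temperature; 665/620 nm emission read.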
The nature of test [11]: qHTS assay to identify small molecule agonists of the hypoxia (HIF-1) signaling pathway (AID 1224846; active means well fitted activation curve with a large enough effect in the signal ratio in the repeat runs, not every such curve was filed as active; the % refers to the signal ratio). The procedure, abridged: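 HRE-bla ME-180 beta-lactamase reporter cells in medium with 0.5% dialyzed FBS, pre-incubated 5 h then exposed to compounds 17 h at 37C, 5% CO2; reporter induction read with CCF4-AM FRET substrate.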
Test [12] in a line: qHTS assay to identify small molecule agonists of H2AX - cell viability counter screen (AID 1224847; calls by dose curve; further: top concentration of the series differs between compounds; nearly all actives have a fitted effect of over 30% in size). The gist of the method: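 Quantitative HTS viability measurement: CHO-K1 wild-type cells in serum (10% FBS) medium, short 3 hr drug exposure at 37C with 0.76% DMSO, CellTiter-Glo luminescent detection.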
Test [13] is described as follows: qHTS RealTime-Glo MT Cell Viability Assay in HepG2 cells - 24 hour (AID 1224867). Further: nearly all actives have a fitted effect of over 50% in size. The gist of the method: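 Viability was tracked continuously by NanoLuc luminescence from prosubstrate reduced by living HepG2 cells, at successive time points over 40 h of compound exposure. Cells with reagent were preincubated 5 h at 37 °C before compound addition.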
Test [14] in a line: qHTS RealTime-Glo MT Cell Viability Assay in HEK293 cells - 32 hour (AID 1224868). Further: nearly all actives have a fitted effect of over 50% in size. Further: potency means the concentration at half of the fitted maximal effect. The gist of the method: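 Viability tracked continuously by luminescence as live cells reduce a prosubstrate for NanoLuc; HEK293 cells preincubated 5 h, compound-treated at 37 C, and read at 0, 8, 16, 24, 32 and 40 h.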
The nature of test [15]: A CellTox Green Cytotoxicity Assay to monitor cytotoxicity in HEK293 cells - 0 hour (AID 1224869). Further: nearly all actives have a fitted effect of over 50% in size. The procedure, abridged: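 HEK293 cells, 600/well, were preincubated 5 hours and then exposed to compounds at 37 C for up to 40 hours. A cell-impermeant cyanine dye staining dead-cell DNA was read by fluorescence at 0, 8, 16, 24, 32 and 40 h time points.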
The nature of test [16]: qHTS assay to identify small molecule antagonists of the estrogen related receptor signaling pathway with the pleiotropic PPARgamma coactivator (PGC) from Tox21 10K library (AID 1224841; call rule not given here). The gist of the method:
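PGC/ERR cell line, 2,000 cells/well, pre-incubated 6 hours at 37 C, then exposed to compounds for 18 hours at 37 C; luciferase read with One-Glo luminescence after 30 min at room temperature.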

Test [17] can be described thus: qHTS assay to identify small molecule agonists of the estrogen related receptor signaling pathway with the pleiotropic PPARgamma coactivator (PGC) from Tox21 10K library (AID 1224842). Further: nearly all actives have a fitted effect of over 15% in size. The procedure, abridged: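 PGC/ERR reporter cell line, 2,000 cells per well, incubated 6 h at 37 C before 23 nL compound in DMSO was added. After 18 h at 37 C, One-Glo luminescence read following 30 min at room temperature.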

Test [18] is described as follows: qHTS assay to identify small molecule antagonists of the estrogen related receptor (ERR) signaling pathway from Tox21 library (AID 1224848). Further: nearly all actives have a fitted effect of over 50% in size. The gist of the method:
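Luminescent reporter read-out (ONE-Glo) from NTP's ERR cell line after 18 h treatment at 37 C with DMSO-dissolved Tox21 compounds; cells pre-plated 6 h beforehand at 2,000 per well.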

The nature of test [19]: qHTS assay to identify small molecule agonists of the estrogen related receptor (ERR) signaling pathway from Tox21 library (AID 1224849; calls by dose curve; further: nearly all actives have a fitted effect of over 15% in size). The settings on record: ERR reporter cell line, ONE-Glo luciferase, 18 h; at 92.4 µM (top of the series). The procedure, abridged: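 ERR reporter cells (NTP line) pre-incubated 6 hours at 37 C, then exposed to compounds for 18 hours at 37 C. ONE-Glo luciferase luminescence was read after 30 minutes at room temperature.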

Records with an inconclusive call do not appear. The source holds several records for some structures; these can differ, active in one and inactive in another. Calls of active or inactive are those of the source. Unless noted, the call rests on the fitted dose curve; in most records, active means well fitted curve in the direction sought with a large enough effect in the repeat runs; inconclusive means weak or mixed curves; inactive means no such curve, though single readings can be large; an effect the other way counts as inactive or inconclusive.
On the % scale 0 is the no-effect control and ±100 the full control effect.

Sequence of Luciferin 4-monooxygenase (Photinus pyralis) (P08659 whole entry, looked up): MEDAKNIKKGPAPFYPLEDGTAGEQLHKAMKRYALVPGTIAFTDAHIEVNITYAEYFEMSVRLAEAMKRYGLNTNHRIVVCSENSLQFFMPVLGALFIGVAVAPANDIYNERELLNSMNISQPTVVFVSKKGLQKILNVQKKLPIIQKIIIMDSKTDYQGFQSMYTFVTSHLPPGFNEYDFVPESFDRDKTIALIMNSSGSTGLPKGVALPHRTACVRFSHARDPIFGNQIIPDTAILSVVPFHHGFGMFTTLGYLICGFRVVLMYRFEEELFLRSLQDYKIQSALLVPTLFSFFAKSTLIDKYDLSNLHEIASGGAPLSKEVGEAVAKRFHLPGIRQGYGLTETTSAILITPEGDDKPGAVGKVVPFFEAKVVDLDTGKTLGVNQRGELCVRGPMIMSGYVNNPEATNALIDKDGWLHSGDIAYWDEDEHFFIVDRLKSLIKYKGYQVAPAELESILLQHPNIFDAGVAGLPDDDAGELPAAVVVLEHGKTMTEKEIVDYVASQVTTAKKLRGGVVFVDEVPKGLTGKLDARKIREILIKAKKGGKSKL
Sequence of Thyrotropin receptor (Homo sapiens) (P16473 whole entry, looked up): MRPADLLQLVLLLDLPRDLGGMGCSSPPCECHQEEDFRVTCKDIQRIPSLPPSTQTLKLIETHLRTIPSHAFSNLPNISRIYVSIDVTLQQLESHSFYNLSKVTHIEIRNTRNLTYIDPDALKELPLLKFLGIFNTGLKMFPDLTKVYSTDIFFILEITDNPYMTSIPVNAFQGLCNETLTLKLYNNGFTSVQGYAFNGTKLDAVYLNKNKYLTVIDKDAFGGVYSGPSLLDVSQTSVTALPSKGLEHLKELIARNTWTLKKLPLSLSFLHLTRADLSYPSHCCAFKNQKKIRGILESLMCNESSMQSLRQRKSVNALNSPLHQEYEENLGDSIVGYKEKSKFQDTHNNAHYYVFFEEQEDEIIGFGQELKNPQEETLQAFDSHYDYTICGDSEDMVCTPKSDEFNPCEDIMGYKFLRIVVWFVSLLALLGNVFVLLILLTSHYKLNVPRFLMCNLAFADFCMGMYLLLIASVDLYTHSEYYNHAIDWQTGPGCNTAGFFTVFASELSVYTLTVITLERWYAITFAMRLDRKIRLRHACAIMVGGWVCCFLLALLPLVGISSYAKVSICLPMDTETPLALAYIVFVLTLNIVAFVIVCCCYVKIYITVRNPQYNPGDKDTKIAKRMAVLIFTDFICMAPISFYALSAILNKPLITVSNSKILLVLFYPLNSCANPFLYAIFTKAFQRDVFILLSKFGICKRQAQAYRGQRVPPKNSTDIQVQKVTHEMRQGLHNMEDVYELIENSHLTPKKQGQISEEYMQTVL

For the compound `CC(O)CCO` (stereo not given), the Potency entry in [1], in test [2], in test [3], in test [4], in [5] and in test [6] was “inactive” in each case. Besides, the Potency entry in [7], in test [8], in test [9], in [10], in [12] and in test [13] was “inactive” throughout. For the same compound, the Potency result in test [14] and in test [15] was “inactive” in each case. Also, in [11], the compound was classed as inactive.

For the compound `C=CC(=O)OCCO`, the Potency result in test [1], in test [2], in test [3], in [4], in test [5] and in test [6] was “inactive” throughout. Besides, the Potency entry in test [7], in [8], in test [9], in test [12], in [13] and in test [14] was “inactive” each time. Moreover, the Potency result in test [15] was “inactive”. In addition, the outcome in test [11] was inactive.

Turning to `Cc1c(COC(=O)[C@@H]2[C@H](/C=C(\Cl)C(F)(F)F)C2(C)C)cccc1-c1ccccc1`, the Potency result in test [1], in [2], in test [3], in [4], in [6] and in test [7] was “inactive” in each case. Besides, the Potency entry in [9], in [13] and in test [15] was “inactive” in each case. The Potency is 53.2 µM (active) and inactive in test [5]; 21.4 µM (active) in [14]. In addition, the call in test [11] was inactive.

As to `CCCCOCCOP(=O)(OCCOCCCC)OCCOCCCC`, the Potency result in [1], in test [2], in [3], in test [4], in [5] and in test [6] was “inactive” each time. For the same compound, the Potency result in test [7], in test [9], in [10], in test [12], in [13] and in [14] was “inactive” each time. Besides, in test [15], the Potency result is “inactive”. For the same compound, the call in test [11] was inactive.

As for `CCN(CC)N=O`, the Potency result in [1], in test [2], in test [3], in test [4], in test [7] and in [16] was “inactive” in each case. Also, the Potency entry in test [17], in [8], in [9], in test [10], in [12] and in test [18] was “inactive” throughout. Besides, the Potency entry in test [13], in test [14] and in [15] was “inactive” each time. In test [11], the compound was classed as inactive. Besides, the activity change, positive = activation in test [19] was 0.678% (inactive).

On to `N#CC(Br)Br`, for which the Potency entry in [1], in test [2], in test [3], in test [4], in test [5] and in test [6] was “inactive” each time. Also, the Potency entry in test [7], in [8], in [9], in test [10], in [12] and in test [13] was “inactive” in each case. Moreover, the Potency result in test [14] and in test [15] was “inactive” in each case. The call in [11] was inactive.

Consider `CC(C)(C)c1ccccc1O`, for which the Potency result in test [1], in test [2], in test [3], in test [4], in test [5] and in test [6] was “inactive” throughout. Moreover, the Potency entry in [7], in test [9], in [10], in test [13], in test [14] and in test [15] was “inactive” throughout. Further, the outcome in test [11] was inactive.
